PubChem BioAssay AID720553 (National Center for Advancing Translational Sciences (NCATS), 2013)
In all, about 340,000 compounds went through this assay and about 3,300 (0.97%) were called active. This is one part of a sample in which actives are shown more often than they occur. Unmarked numbers belong to inactive results.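 Rule for the calls: active = maximum activity change below -70%; inconclusive = maximum activity change from -70% to -50%; inactive = maximum activity change above -50%.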

Test system: Potassium voltage-gated channel subfamily H member 2, brain isoform KCNH2 3.1 (human)
Assay: qHTS for Inhibitors of KCHN2 3.1: Mutant qHTS
Conditions: U2OS KCNH2 3.1, thallium flux FluxOr; active compounds read low
How it was run: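 Measured as rate of thallium-driven FluxOr signal in transduced U2OS cells carrying the 3.1 channel, read kinetically for 2 min upon stimulation; values are rate constants scaled to DMSO control wells.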
% is set by controls: 0 for no effect and ±100 for the full control effect.

Compound	activity change
COCC(=O)Nc1c(C(=O)N2CCCC2)oc2ccccc12	6.72%
O=C(c1ccc(N2CCOCC2)c([N+](=O)[O-])c1)N1CCN(c2ccccc2F)CC1	1.08%
COc1ccc(OC)c(NC(=O)C2CCCN2S(=O)(=O)c2ccc3c(c2)CC(C)N3C(C)=O)c1 (stereo unspecified)	12.8%
CC(C)c1ccc(-c2noc(C3CCCN(S(C)(=O)=O)C3)n2)cc1 (stereo unspecified)	-21.4%
CC(=O)Nc1ccc(CN2CCC(Oc3ccc(C(=O)N4CCCC4)cc3)CC2)cc1	9.17%
COC(=O)c1c(NC(=O)c2ccccc2F)sc2c1C(C(=O)OC)CC2 (stereo unspecified)	-2.07%
Cc1ccc(S(=O)(=O)N2[C@@H](c3cccc(Cl)c3)C(C(=O)O)=CC[C@H]2c2ccc(Cl)c(Cl)c2)cc1	-2.17%
CSCCC(NC(=O)COc1ccccc1)C(=O)OCCOc1ccc(F)cc1 (stereo unspecified)	-11.8%
COc1ccccc1C(=O)NCc1nnc(SC(C)C(=O)Nc2nccs2)n1C (stereo unspecified)	-5.02%
CNS(=O)(=O)c1ccc2c(c1)[nH]c(=S)n2C	9.63%
O=C(NCCN1CCOCC1)c1cccc(S(=O)(=O)Nc2ccc(F)cc2)c1	-9.37%
Nc1nnc(SCC(=O)NC2CCCc3ccccc32)s1 (stereo unspecified)	-15.6%
Cc1ccc(C(=O)N/C(=C\c2ccc(F)cc2)C(=O)NCCN2CCOCC2)cc1	-89.5% (active)
Cc1ccc(C)c(NC(=S)NNC(=S)Nc2ccc(C(C)C)cc2)c1	-96.6% (active)
COc1cc(C(=O)N2CCOC23CCN(Cc2ccccc2)CC3)cc(OC)c1OC	-5.15%
COc1ncnc2c1ncn2CCCNCCN1CCOCC1	7.59%
O=c1[nH]c(CN2CCOCC2)nc2scc(-c3ccccc3)c12	0.718%
O=C1NC(Cc2ccccc2)c2nc3ccc(Br)cc3c(=O)n2-c2cc3ccccc3cc21 (stereo unspecified)	-16.2%
O=C(Nc1cc(F)ccc1F)c1ccc2c(=O)n3c(nc2c1)CCC3	-2.54%
CC1(C)OC(=O)C2=C(CC(c3ccccc3)OC2CCc2ccccc2)O1 (stereo unspecified)	-4.16%
CCOC(=O)C=Cc1ccc(C(=O)OCC)[nH]1	6.88%
Cc1ccc(-n2c(SCC(=O)Nc3ccc4c(c3)OCO4)nnc2-c2ccccn2)cc1	1.11%

Compound	activity change
O=C1c2ccccc2C(=O)N1CCCc1nc(-c2ccccc2)no1	6.34%
CCOC(=O)c1c(C)[nH]c(C)c1C(=O)COC(=O)/C=C/c1cccc([N+](=O)[O-])c1	-1.51%
Cc1ccc2c(CN3CCN(S(=O)(=O)c4ccccc4C(F)(F)F)CC3)cc(=O)oc2c1	-74.7% (active)
CCc1ccccc1OCC(=O)Nc1nnc(C2CC2)s1	-8.55%
COc1ccc2[nH]c(C)c(CCN(Cc3cccs3)C(=S)Nc3ccccc3OC)c2c1	-8.67%
CC1(c2cccc(Br)c2)NC(=O)N(CC(=O)NCCC2=CCCCC2)C1=O (stereo unspecified)	-2.93%
CC1CCN(CC(O)COc2ccc(C(=O)c3ccccc3)cc2)CC1 (stereo unspecified)	-6.71%
O=C(/C=C/c1ccc(Cl)cc1)N1CCN(c2ccccc2[N+](=O)[O-])CC1	-108% (active)
Nc1cc(=O)c2[nH]cnc2[nH]1	4.52%
COc1cccc(CNCCc2c[nH]c3ccccc23)c1OCc1ccccc1F	-1.51%
NC(=O)Cc1nc2scc(-c3ccc(Cl)cc3)c2c(=O)[nH]1	-145% (active)
COc1ccc2[nH]c(=O)c(CN(CC3CCCO3)C(=O)Nc3ccccc3)cc2c1 (stereo unspecified)	8.12%
COc1ccc(C(=O)N2CCC(C(=O)Nc3ccc(C)cc3)CC2)cc1	-27%
Cn1c(=N)n(CC(O)c2cccs2)c2ccccc21 (stereo unspecified)	-1.02%
C#CCOCCOCCOCCNc1nc(N2CCN(C(=O)[C@H](CCC(=O)O)n3cc(C(N)CO)nn3)CC2)nc(N2CCN(C(=O)[C@H](Cc3ccc(O)cc3)n3cc(C(N)[C@H](C)CC)nn3)CC2)n1 (stereo partly specified)	-12.3%
N#CCCN(C(=S)Nc1ccc(Cl)c(Cl)c1)C1CCCCC1	-7.86%
CCC(O)C1CCN(Cc2cn(-c3ccc(OC)cc3)nc2-c2cccc(F)c2)CC1 (stereo unspecified)	-90.7% (active)
COc1ccc(-n2cc(CN(C)Cc3n[nH]c(=O)[nH]3)c(-c3cccc(F)c3)n2)cc1	-14.7%
COc1cc(C2C(C#N)=C(N)Oc3n[nH]c(-c4ccccn4)c32)cc(OC)c1OC (stereo unspecified)	-3.63%
CCC1NC(=O)c2cccnc2-n2c1nc1ccc(C)cc1c2=O (stereo unspecified)	-12%
CN(C)/C=C(/C(=O)c1ccccc1)S(=O)(=O)c1ccc(Cl)cc1	7.64%
CC1CC(NC(=S)N(C)C)CC(C)(C)C1 (stereo unspecified)	-0.254%

Compound	activity change
CCOCCCN(C)C1CCN(C(=O)c2oc3ccccc3c2NC(=O)Cc2cccc([N+](=O)[O-])c2)CC1	-104% (active)
O=C(Nc1ccc2c(c1)[C@@H]1C[C@@H](CC(=O)N3CCCCC3)O[C@@H](CO)[C@@H]1O2)NC1CCCCC1	7.85%
COc1ccc(NC(=O)CCCOc2ccc(C(C)=O)cc2)cc1S(=O)(=O)N1CCCCC1	6.94%
CCCNC(=O)c1ccc(N2CCC3(CC2)CC(c2cccc(Br)c2)=NO3)c(NC(=O)c2ccco2)c1	-83.4% (active)
COc1cccc(NC(=O)CN(C)C(C)C(=O)Nc2ccc(C#N)cc2)c1 (stereo unspecified)	3.52%
CCN(C(=O)COC(=O)Cc1c(F)cccc1Cl)c1c(N)n(Cc2ccccc2)c(=O)[nH]c1=O	-102% (active)
Cc1ccccc1S(=O)(=O)N1[C@@H](c2cccc(Cl)c2)C(C(=O)O)=CC[C@H]1c1ccc(Cl)cc1	10%
COc1ccccc1NC(=O)CCN1CCN(c2ccc(Cl)cc2)CC1	-5.85%
CN(C)CCNC(=O)/C(=C/c1cccc([N+](=O)[O-])c1)NC(=O)c1ccccc1	-83.8% (active)
CC(Sc1nnc(CNC(=O)c2ccccc2F)n1C)C(=O)Nc1nccs1 (stereo unspecified)	-211% (active)
CCN(CC)C(=O)C1=C(C)N(Cc2ccccc2)C(=O)C(CC(=O)NC(c2ccccc2)c2ccccc2)C1 (stereo unspecified)	0.781%
CCn1c(CSCc2c(Cl)cccc2Cl)n[nH]c1=S	-10.5%
Cc1ccc(S(=O)(=O)NN=C2CC(C)(C)CC(=O)C2(C)C)cc1	-9.11%
CCOc1cc(/C=N/NC(=O)c2c(C)nc3ccc(Cl)cn23)ccc1O	6.54%
NC(CSC(c1ccccc1)(c1ccccc1)c1ccc(-c2ccccc2)cc1)C(=O)O (stereo unspecified)	-0.906%
CCOc1ccc(S(=O)(=O)NCCC(=O)NNC(=O)c2ccc(F)cc2)cc1	7.87%
CC(C)NC(=O)Nc1ccc2c(c1)C(=O)N([C@H](C)CO)C[C@H](C)[C@@H](CN(C)Cc1ccc(C(F)(F)F)cc1)OCCCC[C@@H](C)O2	-29.9%
O=C(OCc1cn([C@@H]2C[C@H](c3ccc(Cl)cc3)N(Cc3cccs3)C[C@H]2O)nn1)c1ccccc1	6.9%
O=C(C1CCCO1)N1CCN(C(=O)C23CC4CC(CC(C4)C2)C3)CC1 (stereo unspecified)	3.39%
COc1ccc(NC(=O)CN(C)C(=O)c2cccc(S(=O)(=O)N3CCN(c4ccccc4)CC3)c2)cc1	-101% (active)
CC(C)N1C(=O)N(c2ccccc2)C(C)(O)CC1(C)C (stereo unspecified)	-71.4% (active)
COc1ccc(C(=O)OCC(=O)Nc2cc(C)on2)cc1F	-0.754%

Compound	activity change
N#CCCC(C#N)(c1cccnc1)N1CCOCC1 (stereo unspecified)	7.47%
O=C(COc1ccc2ccc(=O)oc2c1)NCC(O)c1ccccc1 (stereo unspecified)	-87.9% (active)
COCCNC(=O)c1ccc(N2CCC3(CC2)OCCO3)c([N+](=O)[O-])c1	1.85%
CCCCN(C)CCCNC(=O)c1cc(-c2cccs2)nc2ccccc12	-71.7% (active)
CCOC(=O)Cn1c(-c2cccnc2Cl)nc2ccccc21	-86.5% (active)
Cc1ccc(S(=O)(=O)/N=C2\C=C(NS(=O)(=O)c3ccc(C)cc3)C(=O)c3ccccc32)cc1	17.4%
Cc1csc(=O)n1CCC(=O)OCC(=O)Nc1ccc(N2CCOCC2)cc1	26.4%
C=CCn1c(SCC(=O)NC23CC4CC(CC(C4)C2)C3)nc(O)cc1=O	30.9%
N#Cc1ccc(CN2CCN(CC(=O)Nc3ccccc3C(=O)NC3CC3)CC2)cc1	-103% (active)
C[C@H]1CN([C@@H](C)CO)C(=O)CCCn2cc(nn2)CO[C@@H]1CN(C)S(=O)(=O)c1cccc(C#N)c1	-14.5%
CCN(C(=O)COC(=O)CCOc1cccc(C)c1)c1c(N)n(Cc2ccccc2)c(=O)[nH]c1=O	11.4%
CCN(CC)C(=O)C1=C(C)N(Cc2ccc(F)cc2)C(=O)C(CC(=O)NC2CCCC2)C1 (stereo unspecified)	-23.9%
C=C(C)COc1ccc(-c2nc(N)ncc2-c2ccccc2OC)c(O)c1	-6.62%
CCCCN1C(=O)C(CC(=O)NC(c2ccccc2)c2ccccc2)CC(C(=O)N2CCOCC2)=C1C (stereo unspecified)	-3.63%
C[C@H]1CN([C@@H](C)CO)S(=O)(=O)c2ccc(-c3cccc(F)c3)cc2O[C@@H]1CN(C)C	-7.52%
O=C(Nc1nncs1)c1ccccc1NS(=O)(=O)c1cccs1	-71.4% (active)
CC1CCC2(CC1)NC(=O)N(CC(=O)NCc1ccco1)C2=O (stereo unspecified)	15.5%
C#CCN(C[C@@H]1[C@@H](OC(=O)NC2CC2)[C@@H](OC(=O)NC2CC2)Cn2c(=O)ccc(=O)n21)S(=O)(=O)c1ccc(C)cc1	0.102%
CC1(C)NC(=O)N(CC(=O)Nc2ccc(-c3ccccc3)cc2)C1=O	-11%
O=C1c2ccccc2-c2ccccc2NC1O (stereo unspecified)	2.59%
